From PubChem BioAssay AID1159580 (chemical genetic matrix, 2015)
About 2,000 (36%) of roughly 5,500 compounds were called active. Inconclusive results (about 18%) are left out. Rule as the data show it: active = normalized growth mostly below about 0.91 (no sharp cut-off); inconclusive = no clear call, values can overlap the other calls; inactive = mostly above about 0.92. The list shows a part of the results.

Assay: chemical genetic growth profiling, strain panel (AID 1159580);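 also: tested at 20 µM; growth read once vehicle control cultures reached saturation at 30 °C; 1 = growth at the plate median or of vehicle wells; lower values mean less growth of the strain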
Conditions: growth OD

Measured: normalized growth

C[N+]1(C)C2CC(OC(=O)[C@@H](CO)c3ccccc3)CC1C1OC12 (stereo partly drawn)
active: S. cerevisiae deletion strains, locus YML120C, strain ndi1, hits give low values 0.903 | S. cerevisiae deletion strains, locus YOR290C, strain snf2, hits give low values 0.865
inactive: S. cerevisiae deletion strains, locus YJR066W, strain TOR1, hits give low values 0.976 | S. cerevisiae deletion strains, locus YJR075W, strain HOC1, hits give low values 1.01 | S. cerevisiae deletion strains, locus YKL009W, strain mrt4, hits give low values 1 | S. cerevisiae deletion strains, locus YKL068W, hits give low values 1 | S. cerevisiae deletion strains, locus YKL085W, strain MDH1 (second series), hits give low values 1.01 | S. cerevisiae deletion strains, locus YKL085W, strain MDH1, hits give low values 1.01 | S. cerevisiae deletion strains, locus YKL160W, strain elf1, hits give low values 0.955 | S. cerevisiae deletion strains, locus YKL190W, strain CNB1, hits give low values 1.03 | S. cerevisiae deletion strains, locus YKR001C, strain vps1, hits give low values 1.02 | S. cerevisiae deletion strains, locus YKR026C, strain gcn3, hits give low values 0.984 | S. cerevisiae deletion strains, locus YKR091W, strain srl3, hits give low values 0.968 | S. cerevisiae deletion strains, locus YLL001W, strain dnm1, hits give low values 0.933 | S. cerevisiae deletion strains, locus YLL026W, hits give low values 0.985 | S. cerevisiae deletion strains, locus YLL041C, strain sdh2, hits give low values 0.984 | S. cerevisiae deletion strains, locus YLR027C, strain aat2, hits give low values 0.982 | S. cerevisiae deletion strains, locus YLR039C, strain RIC1, hits give low values 1.02 | S. cerevisiae deletion strains, locus YLR058C, strain SHM2, hits give low values 1.02 | S. cerevisiae deletion strains, locus YLR102C, strain apc9, hits give low values 1.02 | S. cerevisiae deletion strains, locus YLR113W, strain HOG1, hits give low values 1 | S. cerevisiae deletion strains, locus YLR221C, strain rsa3, hits give low values 0.91 | S. cerevisiae deletion strains, locus YLR258W, strain gsy2, hits give low values 0.969 | S. cerevisiae deletion strains, locus YLR262C, strain YPT6 (second series), hits give low values 0.973 | S. cerevisiae deletion strains, locus YLR262C, strain YPT6, hits give low values 1.06 | S. cerevisiae deletion strains, locus YLR268W, strain sec22, hits give low values 1.03 | S. cerevisiae deletion strains, locus YLR320W, strain mms22, hits give low values 0.94 | S. cerevisiae deletion strains, locus YLR330W, strain CHS5, hits give low values 1.02 | S. cerevisiae deletion strains, locus YLR342W, strain FKS1 (second series), hits give low values 1.03 | S. cerevisiae deletion strains, locus YLR342W, strain FKS1, hits give low values 0.962 | S. cerevisiae deletion strains, locus YLR357W, strain rsc2, hits give low values 0.979 | S. cerevisiae deletion strains, locus YLR370C, strain arc18, hits give low values 0.948 | S. cerevisiae deletion strains, locus YLR371W, strain rom2, hits give low values 1 | S. cerevisiae deletion strains, locus YLR384C, strain iki3, hits give low values 0.97 | S. cerevisiae deletion strains, locus YLR418C, strain cdc73, hits give low values 1.05 | S. cerevisiae deletion strains, locus YML016C, strain PPZ1, hits give low values 1.01 | S. cerevisiae deletion strains, locus YML032C, strain rad52, hits give low values 1.01 | S. cerevisiae deletion strains, locus YML124C, strain tub3, hits give low values 1.03 | S. cerevisiae deletion strains, locus YMR058W, strain fet3, hits give low values 0.973 | S. cerevisiae deletion strains, locus YMR078C, strain ctf18, hits give low values 1.02 | S. cerevisiae deletion strains, locus YMR125W, strain sto1, hits give low values 0.962 | S. cerevisiae deletion strains, locus YMR129W, hits give low values 0.982 | S. cerevisiae deletion strains, locus YMR205C, strain PFK2, hits give low values 0.956 | S. cerevisiae deletion strains, locus YMR223W, strain ubp8, hits give low values 1.05 | S. cerevisiae deletion strains, locus YMR231W, strain pep5, hits give low values 0.989 | S. cerevisiae deletion strains, locus YMR307W, strain GAS1, hits give low values 1.05 | S. cerevisiae deletion strains, locus YNL067W, strain RPL9B, hits give low values 1.02 | S. cerevisiae deletion strains, locus YNL071W, strain lat1, hits give low values 0.978 | S. cerevisiae deletion strains, locus YNL183C, strain NPR1, hits give low values 0.957 | S. cerevisiae deletion strains, locus YNL209W, strain ssb2, hits give low values 0.959 | S. cerevisiae deletion strains, locus YNL233W, strain BNI4, hits give low values 1.01 | S. cerevisiae deletion strains, locus YNL248C, strain rpa49, hits give low values 0.971 | S. cerevisiae deletion strains, locus YNL250W, strain rad50, hits give low values 1.02 | S. cerevisiae deletion strains, locus YNL271C, strain bni1, hits give low values 1.01 | S. cerevisiae deletion strains, locus YNL298W, strain CLA4, hits give low values 1.02 | S. cerevisiae deletion strains, locus YNL307C, strain MCK1, hits give low values 1.02 | S. cerevisiae deletion strains, locus YNL322C, strain KRE1 (second series), hits give low values 0.936 | S. cerevisiae deletion strains, locus YNR049C, strain mso1, hits give low values 0.964 | S. cerevisiae deletion strains, locus YNR052C, strain pop2, hits give low values 1.02 | S. cerevisiae deletion strains, locus YOL012C, strain htz1 1.54 | S. cerevisiae deletion strains, locus YOL147C, strain pex11, hits give low values 1.03 | S. cerevisiae deletion strains, locus YOR001W, strain rrp6, hits give low values 1.04 | S. cerevisiae deletion strains, locus YOR061W, strain CKA2, hits give low values 1.01 | S. cerevisiae deletion strains, locus YOR069W, strain VPS5, hits give low values 1.01 | S. cerevisiae deletion strains, locus YOR070C, strain gyp1, hits give low values 0.99 | S. cerevisiae deletion strains, locus YOR080W, strain dia2, hits give low values 0.952 | S. cerevisiae deletion strains, locus YOR083W, strain WHI5, hits give low values 0.962 | S. cerevisiae deletion strains, locus YOR106W, strain vam3, hits give low values 0.933 | S. cerevisiae deletion strains, locus YOR136W, strain idh2, hits give low values 1.02 | S. cerevisiae deletion strains, locus YOR144C, strain elg1, hits give low values 1.01 | S. cerevisiae deletion strains, locus YOR184W, strain ser1, hits give low values 1.03 | S. cerevisiae deletion strains, locus YOR231W, strain MKK1, hits give low values 0.998 | S. cerevisiae deletion strains, locus YOR265W, strain rbl2, hits give low values 0.965 | S. cerevisiae deletion strains, locus YOR270C, strain vph1, hits give low values 0.935 | S. cerevisiae deletion strains, locus YOR316C, strain cot1, hits give low values 1.02 | S. cerevisiae deletion strains, locus YPL051W, strain arl3, hits give low values 0.988 | S. cerevisiae deletion strains, locus YPL055C, strain LGE1, hits give low values 1.05 | S. cerevisiae deletion strains, locus YPL078C, strain atp4, hits give low values 0.956 | S. cerevisiae deletion strains, locus YPL106C, strain sse1, hits give low values 0.94 | S. cerevisiae deletion strains, locus YPL240C, strain hsp82, hits give low values 0.978 | S. cerevisiae deletion strains, locus YPL241C, strain CIN2, hits give low values 1.01 | S. cerevisiae deletion strains, locus YPL256C, strain CLN2, hits give low values 1.05 | S. cerevisiae deletion strains, locus YPR119W, strain clb2, hits give low values 1.01 | S. cerevisiae deletion strains, locus YPR141C, strain kar3, hits give low values 1.01 | S. cerevisiae deletion strains, locus YPR163C, strain tif3, hits give low values 1.03 | S. cerevisiae deletion strains, locus YPR167C, strain met16, hits give low values 1.03 | S. cerevisiae deletion strains, strain wtn01, hits give low values 1.02 | S. cerevisiae strains, strain wild type, hits give low values 1.03
